Laboratory results: the supplement of paper PMC10849652
The full data set covers some 7,900 targets. This sample favours those with a hit. About 0.6% of all pairs of compound and target were hits.

Legend:
Assay in all cases: log2 fold change, soluble protein after heating vs DMSO (PISA); higher = thermal stabilisation; K562 cells, 10 uM, 30 min; active = over 0.2 and 3.5 SD of the protein, either way, in both replicates (recomputed)
[1] = compound: CS(=O)(=O)c1ccc(-c2cnc(N)c(C(=O)Nc3ccccc3)n2)cc1
Summary of the method: (§1)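 Soluble protein was quantified by TMTpro 16plex LC-MS/MS after channel sums were equalised. It was obtained as the supernatant after 21,000xg for 90 min from pooled aliquots of K562 cells (2×10^6 cells/mL, 10 μM compound, 30 min) heated for 3 min across 48°C-58°C and extracted in PBS with 0.5% NP-40 at 4°C. Thermal stability values are relative to control samples and come from duplicates. They are given as log2 fold changes.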

crizotinib = compound: C[C@@H](Oc1cc(-c2cnn(C3CCNCC3)c2)cnc1N)c1c(Cl)ccc(F)c1Cl [crizotinib]
Summary of the method: as §1

[2] = compound: C[C@@H]1COCCN1C2=NC(=NC(=C2)C3(CC3)S(=O)(=O)C)C4=C5C=CNC5=CC=C4
Summary of the method: as §1

[3] = compound: C[C@H](C1=CC=C(C=C1)C(=O)NC2=C3C=CNC3=NC=C2)N
Summary of the method: as §1

duvelisib = compound: C[C@H](Nc1ncnc2nc[nH]c12)c1cc2cccc(Cl)c2c(=O)n1-c1ccccc1 [duvelisib]
Summary of the method: as §1

gandotinib = compound: Cc1cc(Nc2cc(CN3CCOCC3)c3nc(C)c(Cc4ccc(Cl)cc4F)n3n2)n[nH]1 [gandotinib]
Summary of the method: as §1

tozasertib = compound: Cc1cc(Nc2cc(N3CCN(C)CC3)nc(Sc3ccc(NC(=O)C4CC4)cc3)n2)n[nH]1 [tozasertib]
Summary of the method: as §1

[4] = compound: Cc1cc(SCc2sc(-c3ccc(C(F)(F)F)cc3)nc2C)ccc1OCC(=O)O
Summary of the method: as §1

doramapimod = compound: Cc1ccc(-n2nc(C(C)(C)C)cc2NC(=O)Nc2ccc(OCCN3CCOCC3)c3ccccc23)cc1 [doramapimod]
Summary of the method: as §1

ispinesib = compound: Cc1ccc(C(=O)N(CCCN)[C@@H](c2nc3cc(Cl)ccc3c(=O)n2Cc2ccccc2)C(C)C)cc1 [ispinesib]
Summary of the method: as §1

Measured: log2 fold change

OSBP (UniProt P22059)
UniProt P22059, sequence (P22059 whole entry, looked up): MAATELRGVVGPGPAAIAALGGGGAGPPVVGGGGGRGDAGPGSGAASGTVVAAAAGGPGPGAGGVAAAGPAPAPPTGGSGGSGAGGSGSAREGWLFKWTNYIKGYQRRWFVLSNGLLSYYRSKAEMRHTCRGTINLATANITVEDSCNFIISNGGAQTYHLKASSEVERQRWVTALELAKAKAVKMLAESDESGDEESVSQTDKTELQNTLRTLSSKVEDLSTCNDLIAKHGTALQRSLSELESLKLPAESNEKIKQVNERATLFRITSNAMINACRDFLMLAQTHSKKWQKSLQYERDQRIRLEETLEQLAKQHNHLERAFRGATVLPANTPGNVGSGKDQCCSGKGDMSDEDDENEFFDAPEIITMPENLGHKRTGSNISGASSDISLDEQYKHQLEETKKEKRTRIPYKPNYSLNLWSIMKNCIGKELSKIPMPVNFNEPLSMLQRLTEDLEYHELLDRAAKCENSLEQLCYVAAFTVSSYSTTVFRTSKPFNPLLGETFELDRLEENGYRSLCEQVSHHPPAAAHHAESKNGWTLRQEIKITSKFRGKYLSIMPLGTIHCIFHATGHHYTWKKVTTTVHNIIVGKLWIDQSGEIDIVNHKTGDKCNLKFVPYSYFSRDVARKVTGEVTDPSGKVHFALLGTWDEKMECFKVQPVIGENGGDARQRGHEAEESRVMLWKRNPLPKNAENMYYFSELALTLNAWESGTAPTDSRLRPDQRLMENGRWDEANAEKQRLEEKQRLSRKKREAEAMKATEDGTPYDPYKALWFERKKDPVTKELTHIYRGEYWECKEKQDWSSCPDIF
inactive: [1] -0.015 | crizotinib 0.057 | [2] 0.025 | [3] -0.043 | duvelisib 0.074 | gandotinib -0.025 | tozasertib -0.009 | [4] 0.016 | doramapimod -0.028
active: ispinesib 0.216

NMD3 (UniProt Q96D46)
inactive: [1] 0.094 | crizotinib 0.003 | [2] 0.122 | [3] -0.179 | duvelisib 0.064 | gandotinib 0.007 | tozasertib -0.007 | [4] 0.03 | doramapimod -0.013 | ispinesib 0.139

NFATC3 (UniProt Q12968)
UniProt Q12968, sequence (Q12968 whole entry, looked up): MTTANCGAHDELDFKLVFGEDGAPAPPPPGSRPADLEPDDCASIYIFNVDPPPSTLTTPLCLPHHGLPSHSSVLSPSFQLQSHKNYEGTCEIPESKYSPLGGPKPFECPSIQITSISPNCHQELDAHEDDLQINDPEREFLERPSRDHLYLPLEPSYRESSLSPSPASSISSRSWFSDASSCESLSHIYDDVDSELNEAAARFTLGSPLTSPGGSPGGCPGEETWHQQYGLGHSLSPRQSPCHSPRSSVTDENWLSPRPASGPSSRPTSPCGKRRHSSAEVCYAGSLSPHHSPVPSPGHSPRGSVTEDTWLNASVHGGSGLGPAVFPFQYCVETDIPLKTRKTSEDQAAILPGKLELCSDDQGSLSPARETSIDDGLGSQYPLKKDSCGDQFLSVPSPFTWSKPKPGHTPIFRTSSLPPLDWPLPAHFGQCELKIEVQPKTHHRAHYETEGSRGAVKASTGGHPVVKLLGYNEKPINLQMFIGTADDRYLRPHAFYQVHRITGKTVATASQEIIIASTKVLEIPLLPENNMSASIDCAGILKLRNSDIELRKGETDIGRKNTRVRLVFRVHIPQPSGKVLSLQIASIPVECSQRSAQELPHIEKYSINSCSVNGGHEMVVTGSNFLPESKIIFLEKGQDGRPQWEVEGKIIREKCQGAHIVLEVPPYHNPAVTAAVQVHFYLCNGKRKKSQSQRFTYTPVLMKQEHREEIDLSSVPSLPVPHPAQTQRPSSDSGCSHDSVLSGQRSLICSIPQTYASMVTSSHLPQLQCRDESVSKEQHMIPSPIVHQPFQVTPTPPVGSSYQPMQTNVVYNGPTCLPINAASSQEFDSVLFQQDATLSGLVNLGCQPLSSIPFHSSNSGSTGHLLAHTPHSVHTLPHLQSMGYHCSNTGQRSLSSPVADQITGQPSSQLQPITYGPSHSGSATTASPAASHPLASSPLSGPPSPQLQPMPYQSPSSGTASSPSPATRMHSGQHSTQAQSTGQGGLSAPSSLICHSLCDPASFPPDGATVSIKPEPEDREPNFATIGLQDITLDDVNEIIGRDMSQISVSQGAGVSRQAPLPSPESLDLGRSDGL
inactive: [1] -0.06 | crizotinib -0.179 | [2] 0.014 | [3] -0.04 | duvelisib -0.012 | gandotinib -0.161 | tozasertib -0.039 | [4] 0.091 | doramapimod 0.066 | ispinesib 0.256

NOSIP (UniProt Q9Y314)
inactive: [1] 0.108 | crizotinib 0.329 | [2] -0.08 | [3] -0.03 | duvelisib 0.118 | gandotinib -0.118 | tozasertib 0.191 | [4] 0.257 | doramapimod -0.113 | ispinesib 0.133

NME7 (UniProt Q9Y5B8)
inactive: [1] -0.187 | crizotinib -0.136 | [2] -0.027 | [3] 0.046 | duvelisib -0.031 | gandotinib -0.091 | tozasertib 0.068 | [4] 0.056 | doramapimod 0.033 | ispinesib -0.117

NELFB isoform 2 (UniProt Q8WX92)
UniProt Q8WX92, sequence (Q8WX92 whole entry, looked up): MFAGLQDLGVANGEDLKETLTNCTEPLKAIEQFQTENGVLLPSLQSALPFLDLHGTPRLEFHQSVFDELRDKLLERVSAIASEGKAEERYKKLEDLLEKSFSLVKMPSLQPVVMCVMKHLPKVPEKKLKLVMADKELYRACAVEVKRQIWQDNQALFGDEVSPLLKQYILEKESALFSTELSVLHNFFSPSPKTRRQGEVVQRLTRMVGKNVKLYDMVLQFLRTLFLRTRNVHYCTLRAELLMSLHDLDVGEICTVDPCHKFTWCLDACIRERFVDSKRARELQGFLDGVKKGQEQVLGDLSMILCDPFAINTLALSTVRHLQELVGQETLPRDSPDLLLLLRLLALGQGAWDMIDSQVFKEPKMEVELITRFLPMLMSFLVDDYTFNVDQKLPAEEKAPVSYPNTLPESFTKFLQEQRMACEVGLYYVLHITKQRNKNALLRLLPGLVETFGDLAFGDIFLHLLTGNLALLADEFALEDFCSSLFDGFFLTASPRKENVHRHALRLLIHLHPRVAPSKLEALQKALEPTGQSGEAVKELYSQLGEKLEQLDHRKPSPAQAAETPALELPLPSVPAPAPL
inactive: [1] 0.059 | crizotinib 0.019 | [2] 0.087 | [3] -0.08 | duvelisib 0.088 | gandotinib -0.093 | tozasertib 0.033 | [4] 0.086 | doramapimod -0.087 | ispinesib 0.042

NMT2 (UniProt O60551)
UniProt O60551, sequence (O60551 whole entry, looked up): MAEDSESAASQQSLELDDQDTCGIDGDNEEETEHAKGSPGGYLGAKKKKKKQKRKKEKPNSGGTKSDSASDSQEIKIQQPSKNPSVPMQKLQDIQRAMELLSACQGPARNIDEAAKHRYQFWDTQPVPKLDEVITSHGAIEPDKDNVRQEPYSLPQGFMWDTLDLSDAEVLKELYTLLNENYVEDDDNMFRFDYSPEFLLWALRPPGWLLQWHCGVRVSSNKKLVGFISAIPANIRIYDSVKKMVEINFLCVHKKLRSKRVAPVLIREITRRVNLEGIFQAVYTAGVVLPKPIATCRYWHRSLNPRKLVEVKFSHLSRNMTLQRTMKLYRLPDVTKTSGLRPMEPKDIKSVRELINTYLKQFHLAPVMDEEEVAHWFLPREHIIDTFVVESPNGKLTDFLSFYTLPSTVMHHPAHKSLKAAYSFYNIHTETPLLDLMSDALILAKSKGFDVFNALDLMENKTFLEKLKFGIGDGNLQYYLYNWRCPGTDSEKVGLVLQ
inactive: [1] 0.043 | crizotinib -0.187 | [2] 0.059 | [3] 0.018 | duvelisib 0.038 | gandotinib 0.013 | tozasertib 0.042 | [4] 0.023 | doramapimod -0.013 | ispinesib -0.167

NAA38 isoform 2 (UniProt Q9BRA0)
UniProt Q9BRA0, sequence (Q9BRA0 whole entry, looked up): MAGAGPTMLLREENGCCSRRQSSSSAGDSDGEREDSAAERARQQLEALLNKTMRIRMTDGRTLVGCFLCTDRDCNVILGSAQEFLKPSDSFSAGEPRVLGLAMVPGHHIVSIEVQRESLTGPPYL
inactive: [1] 0.012 | crizotinib -0.052 | [2] 0.099 | [3] 0.018 | duvelisib 0.124 | gandotinib -0.004 | tozasertib -0.013 | [4] 0.015 | doramapimod -0.02 | ispinesib -0.064

MRPS22 (UniProt P82650)
inactive: [1] -0.014 | crizotinib 0.037 | [2] 0.086 | [3] 0.055 | duvelisib 0.043 | gandotinib 0.008 | tozasertib 0.004 | [4] 0.081 | doramapimod 0.002
active: ispinesib -0.258

NNMT (UniProt P40261)
UniProt P40261, sequence (P40261 whole entry, looked up): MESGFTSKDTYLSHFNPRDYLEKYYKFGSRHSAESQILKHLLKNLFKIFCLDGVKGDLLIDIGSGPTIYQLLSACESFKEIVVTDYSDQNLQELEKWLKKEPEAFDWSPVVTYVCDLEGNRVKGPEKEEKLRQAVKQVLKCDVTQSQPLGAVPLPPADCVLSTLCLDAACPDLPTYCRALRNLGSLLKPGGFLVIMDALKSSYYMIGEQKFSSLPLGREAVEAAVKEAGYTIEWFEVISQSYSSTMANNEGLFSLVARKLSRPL
inactive: [1] 0.039 | crizotinib -0.08 | [2] 0.085 | [3] -0.06 | duvelisib 0.06 | gandotinib -0.002 | tozasertib -0.007 | [4] -0.09 | doramapimod 0

NUP160 (UniProt Q12769)
UniProt Q12769, sequence (Q12769 whole entry, looked up): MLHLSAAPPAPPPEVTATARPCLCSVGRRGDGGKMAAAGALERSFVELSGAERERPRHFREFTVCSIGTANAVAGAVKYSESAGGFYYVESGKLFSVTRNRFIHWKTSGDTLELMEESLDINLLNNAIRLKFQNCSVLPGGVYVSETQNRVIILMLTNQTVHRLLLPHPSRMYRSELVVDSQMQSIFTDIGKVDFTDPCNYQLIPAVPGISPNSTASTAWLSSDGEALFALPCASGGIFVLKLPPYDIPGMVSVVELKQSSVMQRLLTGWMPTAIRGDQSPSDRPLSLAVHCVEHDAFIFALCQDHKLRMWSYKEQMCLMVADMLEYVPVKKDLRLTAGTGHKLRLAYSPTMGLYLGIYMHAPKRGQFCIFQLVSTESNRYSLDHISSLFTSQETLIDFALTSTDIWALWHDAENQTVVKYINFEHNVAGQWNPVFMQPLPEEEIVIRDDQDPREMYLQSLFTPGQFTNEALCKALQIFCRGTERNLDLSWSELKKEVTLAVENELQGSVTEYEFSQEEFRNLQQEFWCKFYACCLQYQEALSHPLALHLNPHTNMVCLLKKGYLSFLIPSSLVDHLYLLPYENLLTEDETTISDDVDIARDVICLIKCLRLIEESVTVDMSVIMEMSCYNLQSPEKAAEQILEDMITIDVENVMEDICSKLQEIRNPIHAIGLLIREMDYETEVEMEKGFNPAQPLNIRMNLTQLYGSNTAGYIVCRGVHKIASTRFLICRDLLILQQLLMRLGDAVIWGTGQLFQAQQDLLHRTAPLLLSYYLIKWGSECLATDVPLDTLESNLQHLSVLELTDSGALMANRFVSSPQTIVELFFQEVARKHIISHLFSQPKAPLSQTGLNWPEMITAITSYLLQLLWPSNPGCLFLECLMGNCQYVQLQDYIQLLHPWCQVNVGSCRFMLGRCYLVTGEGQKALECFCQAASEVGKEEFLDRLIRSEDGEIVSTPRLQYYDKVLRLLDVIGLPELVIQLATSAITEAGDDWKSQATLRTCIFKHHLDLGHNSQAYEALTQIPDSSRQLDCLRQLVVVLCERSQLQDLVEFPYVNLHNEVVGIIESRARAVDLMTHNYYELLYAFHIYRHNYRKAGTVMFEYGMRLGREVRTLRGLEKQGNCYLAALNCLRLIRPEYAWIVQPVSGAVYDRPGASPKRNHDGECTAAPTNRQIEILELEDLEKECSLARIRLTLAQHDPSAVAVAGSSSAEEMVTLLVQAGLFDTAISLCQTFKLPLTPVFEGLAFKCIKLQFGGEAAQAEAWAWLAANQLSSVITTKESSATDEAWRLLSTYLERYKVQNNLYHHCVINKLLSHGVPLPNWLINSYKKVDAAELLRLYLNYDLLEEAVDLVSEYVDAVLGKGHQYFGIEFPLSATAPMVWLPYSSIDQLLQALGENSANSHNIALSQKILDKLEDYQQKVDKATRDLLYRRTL
inactive: [1] 0.017 | crizotinib -0.014 | [2] 0.034 | [3] -0.027 | duvelisib 0.024 | gandotinib -0.06 | tozasertib 0.078 | [4] 0.007 | doramapimod 0.019 | ispinesib 0.044

MORF4L2 (UniProt Q15014)
inactive: [1] -0.085 | crizotinib 0.013 | [3] 0.053 | duvelisib -0.201 | gandotinib 0.085 | tozasertib -0.007 | [4] -0.012 | doramapimod 0.035 | ispinesib 0.011
active: [2] -0.275

NAGPA (UniProt Q9UK23)
inactive: [1] 0.017 | crizotinib 0.178 | [2] -0.078 | [3] -0.014 | duvelisib 0.067 | gandotinib 0.024 | tozasertib -0.094 | [4] -0.079 | doramapimod 0.072

NIPSNAP2 (UniProt C9J7B1)
inactive: [1] 0

MRPL47 (UniProt Q9HD33)
active: gandotinib 0.625
inactive: [1] 0.039 | crizotinib 0.019 | [2] -0.087 | [3] 0.261 | duvelisib -0.076 | tozasertib 0.033 | [4] 0.095 | doramapimod 0.11 | ispinesib -0.237

OSBPL8 (UniProt Q9BZF1)
inactive: [1] 0.019 | crizotinib -0.179 | [2] -0.043 | [3] 0.219 | duvelisib -0.207 | gandotinib -0.105 | tozasertib 0.089 | [4] 0.103 | doramapimod 0.078 | ispinesib -0.433
